# Compound activity deposited in PubChem BioAssay by The Scripps Research Institute Molecular Screening Center.
# This is a sample that favours compounds with a hit; in the whole collection about 3.5% have one here.
# TEAD-YAP inh: TEAD-YAP interaction inhibition, primary screen, TEAD-YAP interaction inhibitor project, luminescence, HEK-TIYL cells. AID 1259422, 2018. TEAD-Gal4/YAP UAS-luciferase luminescence. 640,000 compounds, 1.4% hits. inhibition, % at 9.12 µM; in the data active = inhibition above about 32%;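 also: 0% = median of test compound wells and 100% = reference inhibitor wells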
# MITF inh: MITF inhibitors, primary screen, biochemical, AlphaScreen, human; inhibition, % at 2.6 µM; AlphaScreen MITF homodimerization, bead proximity signal; 650,000 compounds, 0.91% hits; Microphthalmia-associated transcription factor (Homo sapiens), O75030; in the data active = inhibition above about 50%;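 also: 0% = vehicle wells with protein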
# GPR151 ag: activators of human GPR151, primary screen, cell-based, PathHunter beta-arrestin, luminescence; activation, % at 11.2 µM; PathHunter beta-arrestin GPR151 cells; 650,000 compounds, 1% hits; in the data active = activation above about 4.9%;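 also: 0% = median of compound wells and 100% = cells with positive control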
# FBW7 activator: FBW7 E3 ligase activators, primary screen, biochemical, AlphaScreen, human; F-box/WD repeat-containing protein 7 (Homo sapiens), Q969H0; AlphaScreen FBW7–phospho-cyclin E peptide binding, activator screen; normalized activity (activation), % at 26.1 µM; 650,000 compounds, 0.13% hits; in the data active = normalized activity above about 1.9%;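 also: purified mutant Fbw7 with reduced substrate affinity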
# Target sequence (Q969H0 whole entry, looked up): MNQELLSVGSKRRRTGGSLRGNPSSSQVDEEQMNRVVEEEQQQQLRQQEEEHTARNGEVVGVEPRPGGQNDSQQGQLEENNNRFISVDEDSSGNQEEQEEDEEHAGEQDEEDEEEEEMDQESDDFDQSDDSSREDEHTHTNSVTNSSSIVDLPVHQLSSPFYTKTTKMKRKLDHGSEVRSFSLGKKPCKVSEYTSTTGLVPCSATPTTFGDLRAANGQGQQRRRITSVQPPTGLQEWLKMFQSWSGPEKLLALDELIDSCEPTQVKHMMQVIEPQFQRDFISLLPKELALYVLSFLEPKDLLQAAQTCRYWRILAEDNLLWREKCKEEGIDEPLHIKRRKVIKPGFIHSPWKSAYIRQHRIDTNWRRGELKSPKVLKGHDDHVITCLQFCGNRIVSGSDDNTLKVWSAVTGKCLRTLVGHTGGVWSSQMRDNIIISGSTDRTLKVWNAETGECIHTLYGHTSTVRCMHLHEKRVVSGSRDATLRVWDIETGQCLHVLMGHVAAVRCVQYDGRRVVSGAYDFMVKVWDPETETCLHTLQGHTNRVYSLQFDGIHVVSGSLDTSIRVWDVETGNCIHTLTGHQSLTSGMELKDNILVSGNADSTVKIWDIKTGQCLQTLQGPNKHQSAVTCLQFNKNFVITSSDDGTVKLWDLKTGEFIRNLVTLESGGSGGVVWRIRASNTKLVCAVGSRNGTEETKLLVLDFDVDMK
# GPR151 confirm: GPR151 activators, triplicate retest, confirmation, cell-based, PathHunter beta-arrestin, luminescence; shares compounds with GPR151 ag; GPR151 PathHunter beta-arrestin cells, 90 min; % of EA-reagent control over plate median; activation, % at 11.2 µM; 6,700 tested, under 10 active;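 active = mean percent activation across replicates above the confirmation screen cutoff of 4.91%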
# GPR119 counter: GPR119 activators in beta-arrestin cells, counter-screen for GPR151 activator project, cell-based, PathHunter beta-arrestin, luminescence, triplicate; AID 1508611, 2020; shares compounds with GPR151 ag; 90 min; 0 = compound-well median, 100 = enzyme-acceptor control; activation, % at 11.2 µM; 6,700 compounds, 0.3% hits;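 active = mean percent activation in the counterscreen above 29.09%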;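 also: counterscreen on off-target GPR119 to flag nonselective hits from the GPR151 activator screen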
# An asterisk follows results filed as active; x = not tested or not shown.
SMILES,TEAD-YAP inh,MITF inh,GPR151 ag,FBW7 activator,GPR151 confirm,GPR119 counter
COC(=O)c1ccc(C)c(NC(=O)CN(c2ccc(F)cc2)S(C)(=O)=O)c1,2,-12,7.1*,0,-1,-5
COc1ccc(OC)c(NC(=O)NNC(=O)c2ccc(C)s2)c1,12,7,-1,0,x,x
COc1ccc(CC(=O)Nc2ccc(-c3cn[nH]c3)cc2N2CCN(C)CC2)cc1,-13,-1,1,1,x,x
O=C(CN1CCCCC1)N/N=C/c1ccco1,-11,11,-1,1,x,x
CC(C)Oc1ccc(NC(=O)/C=C/c2ccc(F)cc2)cc1,-28,15,6.7*,0,1,-2
O=C(Nc1ncn[nH]1)c1ccc(F)c(S(=O)(=O)N2CCOCC2)c1,3,0,0,0,x,x
Cc1ccc(N2C(=O)CC(Sc3nc(C)cc(C)n3)C2=O)cc1 (centres undefined),19,-6,1,0,x,x
C=CCn1c(=O)c2c(C)c(C)sc2n2c(Nc3ccccc3)nnc12,3,28,5.9*,0,0,-10
S=c1nc2c(n[nH]1)c1ccccc1n2Cc1ccccc1,-9,3,1,0,x,x
COC(=O)Nc1ccc(S(=O)(=O)N2CCCC(C(=O)O)C2)cc1 (centres undefined),2,3,11*,0,0,-9
COC(=O)C1=C(C(=O)OC)[C@@H]2N(Cc3ccccc3)c3ccccc3[C@@]23C[C@@H](CO)N=C3N1,x,-6,6.8*,0,0,-1
COC(=O)C(CC(C)C)NC(=O)CSC1=NC(=O)C(c2ccccc2)C(=O)N1 (centres undefined),0,5,5.6*,0,-1,-16
CC(=O)Nc1ccc(Nc2ccnc(N3CCc4ccccc4C3)n2)cc1,28,7,5.1*,0,2,28
CC(C)OCCNC(=O)CC1C(=O)NCCN1C (centres undefined),6,0,-2,0,x,x
Cc1ccc(C)c(Cn2c(=O)c3c(nc4n(C)c(C)cn34)n(C)c2=O)c1,2,10,1,0,x,x
CCOC(=O)N1CCN(S(=O)(=O)c2cc(C(=O)O)ccc2F)CC1,-6,1,5.8*,0,0,13
COc1ccc(NC(=O)CSc2nc3cc(OC)c(OC)cc3c(=O)n2Cc2ccco2)cc1,-7,-6,0,0,x,x
Cc1ccc(-n2nc3c(=O)n(CC(=O)O)nc(C)c3c2C)c(C)c1,2,2,0,0,x,x
O=C(Oc1ccc([N+](=O)[O-])cc1)c1ccc(N2C(=O)C3C4CCC(C4)C3C2=O)cc1 (centres undefined),1,-5,7.5*,0,0,0
CSc1cccc(N=CC2=C(O)CC(C)(C)CC2=O)c1,3,-11,7.1*,0,-1,-4
Cc1ccccc1CSCC(=O)NCc1ccccc1Cl,-11,5,-1,0,x,x
c1c2c(cc3c1OCCO3)C1CN(C2)Cc2cc3c(cc21)OCCO3,10,6,7.4*,0,0,0
COc1ccc(C(=O)c2snc(NCc3ccccc3)c2N)cc1,-21,5,1,0,x,x
COc1cc(C(=O)Nc2ccc(C)c(C)c2)cc(OC)c1OC,-1,12,0,1,x,x
Cc1ccnc(SCc2cc(=O)c(OC(=O)c3cc(Cl)ccc3[N+](=O)[O-])co2)n1,-2,2,14*,0,-1,-7
SMILES,TEAD-YAP inh,MITF inh,GPR151 ag,FBW7 activator,GPR151 confirm,GPR119 counter
CCSC1=C(C#N)C(c2ccc(Cl)cc2)CC(=O)N1 (centres undefined),-2,4,0,0,x,x
O=C(O)/C=C/c1ccc2ccccc2n1,-12,-11,0,0,x,x
CC(C)CC(C(=O)NCc1cccnc1)N1Cc2ccccc2C1=O (centres undefined),12,-22,0,0,x,x
COc1ccc(C(=O)Nc2ccc(C(=O)NCCc3ccccc3)cc2)cc1,-6,9,5.2*,0,0,-4
COc1cccc(S(=O)(=O)Nc2ccc(Cl)c(C(F)(F)F)c2)c1,1,3,7.1*,0,1,-1
O=C(COC(=O)c1cc(O)c(O)c(O)c1)NC1CCCc2ccccc21 (centres undefined),8,32,-1,0,x,x
CC(=O)c1ccc(S(=O)(=O)N2CCN(C3=NS(=O)(=O)c4ccccc43)CC2)cc1,5,9,1,0,x,x
Fc1ccc(-c2cc(NC3CC3)nc(-c3ccncc3)n2)cc1,14,4,2,0,x,x
CCCN(CCC)CCCn1cnc2c([nH]c3ccc(F)cc32)c1=O,6,9,5,0,x,x
O=C(CC1C(=O)NCCN1Cc1ccc(F)cc1)NCCn1ccnc1 (centres undefined),-9,-2,1,0,x,x
Cc1[nH]n(-c2ccccc2)c(=S)c1/C=N/c1ccccn1,6,-8,5.9*,0,0,5
Cc1ccc(C(=O)N2CCCC(CNS(=O)(=O)c3cccs3)C2)s1 (centres undefined),11,-13,1,0,x,x
CC(C)C[C@@H](NC(=O)OCC1c2ccccc2-c2ccccc21)C(=O)O,x,-5,7.8*,0,-1,-6
O=C(CCN1CCN(c2ccc(Cl)cc2)CC1)Nc1ccc(OC(F)(F)F)cc1,2,17,-1,0,x,x
Clc1ccc(SCCCCn2cncn2)cc1,5,-4,9.2*,0,0,5
CC1CCCC(NC(=O)C2N(Cc3ccc(Cl)cc3)C(=O)C3C(C(=O)Nc4cc(Cl)cc(Cl)c4)C4C=CC32O4)C1C (centres undefined),3,-13,0,0,x,x
O=C(NNC(=O)c1ccccc1F)c1ccc(Cl)nc1,-15,8,4.9*,0,0,0
c1nc(N2CCCC2)c2c3c(sc2n1)CCCCC3,-13,13,2,0,x,x
CC(C)(c1ccccc1)c1ccc(OC(=O)Nc2ccc(Cl)c(Cl)c2)cc1,-4,-2,5.4*,0,1,2
N=C1C(c2nc3ccccc3[nH]2)=C(O)CN1CCc1ccccc1,-20,4,5.3*,0,0,-3
